Source: PubChem BioAssay (National Center for Advancing Translational Sciences (NCATS))
HT1080 IDH1KD tx: qHTS for induction of synthetic lethality in tumor cells producing 2HG: qHTS for the HT-1080-IDH1KD cell line | hit rate 2% among 360,000 | Potency, µM (titrated, usually from 46.1 µM), hits mostly cytotoxic | HT-1080 IDH1 knockdown viability, ATP luminescence, 48 h | AID 686971, 2013
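Assay cells: HT-1080 with IDH1 knockdown, 750 per well, RPMI/5% FBS. Exposure: 48 h at 37 °C following 2 h pre-incubation. Read: CellTiter-Glo luminescence; fitted concentration-response, curve class assigned.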
DT40 TDP1 no CPT: qHTS for Inhibitors of human tyrosyl-DNA phosphodiesterase 1 (TDP1): qHTS in cells in absence of CPT; AID 686978, 2013; Potency, µM (highest dose often 46.2 µM), actives largely listed as inhibitors; hit rate 15% among 420,000; DT40 Tdp1-/- hTDP1 cells, no CPT, ATP luminescence, 48 h; note: nearly all actives have a fitted effect of over 55% in size
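Growth of hTDP1-complemented DT40 Tdp1-knockout cells is measured by ATP luminescence after at least 48 hr compound exposure at 37 °C, with DMSO substituting for the 20 nM CPT used in the parallel screen.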
TDP1 cell CPT: qHTS for Inhibitors of human tyrosyl-DNA phosphodiesterase 1 (TDP1): qHTS in cells in presence of CPT; chicken DT40 Tdp1-/-;hTDP1 cells + 20 nM CPT, ATP luminescence, 48 h; Potency, µM (series often up to 46.2 µM), hits mostly inhibitors; hit rate 12% among 420,000; AID 686979, 2013; note: nearly all actives have a fitted effect of over 55% in size
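Chicken DT40 Tdp1-/- cells stably complemented with human TDP1 were seeded at 400 cells/well in medium containing 20 nM camptothecin, exposed to pin-transferred compounds, and grown at 37 °C for at least 48 hr. Viability was read as ATP luminescence.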
KB-3-1 cytotox: qHTS assay for MDR1-selective chemotherapeutics: Primary screen using the parental adenocarcinoma cell KB-3-1. KB-3-1 viability, CellTiter-Glo ATP luminescence, 72 h. Potency, µM (titrated, usually from 46.1 µM), most hits filed as cytotoxic. hit rate 1.4% among 400,000. AID 1347075, 2019; note: nearly all actives have a fitted effect of over 60% in size
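Viability of parental KB-3-1 cells, measured by CellTiter-Glo luminescence, followed a 72 h incubation at 37 °C with pinned compounds in phenol-red-free DMEM containing 10% FBS.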
KB-V1 cytotox: qHTS assay for MDR1-selective chemotherapeutics: Primary screen using the drug-selected MDR subline cells KB-V1; KB-V1 MDR cells viability, CellTiter-Glo, 72 h; Potency, µM (doses to about 46.1 µM), usual class: cytotoxic; hit rate 3.4% among 400,000; AID 1347076, 2019; note: nearly all actives have a fitted effect of over 60% in size
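Compound-treated KB-V1 multidrug-resistant cells, 72 h, 37 degrees C; viability by CellTiter-Glo. Fitted qHTS curves give the values.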
HT1080-NT tox: qHTS for induction of synthetic lethality in tumor cells producing 2HG: qHTS for the HT-1080-NT fibrosarcoma cell line; HT-1080-NT fibrosarcoma viability, CellTiter-Glo ATP luminescence, 48 h; Potency, µM (titrated, usually from 46.1 µM), hits mostly cytotoxic; hit rate 1.6% among 360,000; AID 686970, 2013;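 note: NT is the 2HG producing partner of a matched IDH1 knockdown line; nearly all actives have a fitted effect of over 55% in size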
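HT-1080-NT fibrosarcoma cells (2HG-overproducing), 750 cells/well in RPMI with 5% FBS, dosed after 2 h and incubated 48 h at 37C. CellTiter-Glo luminescence normalized to DMSO and no-cell wells; concentration-response curves fitted and classed.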
Hits are given with their value; - = inactive; ? = inconclusive; . = no result shown. Only some compounds are listed: those with a hit (about 19% of all), similar ones and a draw of the others. Calls come from the whole dose curve; as a rule, active = well fitted curve in the direction sought with a large enough effect; inconclusive = small, poorly fitted or top-dose-only effect, or another doubt; inactive = no such curve, though single readings can be large; an effect the other way counts as inactive or inconclusive.

SMILES	HT1080 IDH1KD tx	DT40 TDP1 no CPT	TDP1 cell CPT	KB-3-1 cytotox	KB-V1 cytotox	HT1080-NT tox
CCCNC(=O)C12CCC(C)(c3nc4cc(C)c(C)cc4nc31)C2(C)C (stereo unspecified)	-	23µM	18µM	-	-	-
COc1cccc(Nc2ncc3nc(CCc4ccccc4)c(=O)n(C[C@H]4CCCO4)c3n2)c1	.	?	-	.	.	.
CCCCc1ccc(NC(=O)Nc2cc(C)nn2C)cc1	?	-	-	6.51µM	-	?
CN1CCN(C(=S)SCC(=O)Nc2nc(-c3ccccc3)c(-c3ccccc3)o2)CC1	-	?	-	?	21µM	-
C=CCn1c(=NC(=O)c2sc3ccccc3c2Cl)sc2cc(S(N)(=O)=O)ccc21	?	?	?	-	-	?
COc1ccc(CN(C)CC2CCCN(CCc3ccc(F)cc3)C2)c(OC)c1OC (stereo unspecified)	-	15µM	23µM	-	-	-
COc1cc(C(Nc2ccccn2)c2ccc3ccc(C)nc3c2O)cc(OC)c1O (stereo unspecified)	15µM	3.3µM	3.7µM	?	16µM	-
Cc1nc(C(=O)N(Cc2cc3ccc(F)cc3nc2N2CCC(O)CC2)CC2CCCO2)cs1 (stereo unspecified)	.	-	-	.	.	.
CCc1nc2ccc(C(=O)NCc3ccccc3OC)cn2c1N(C)C(=O)Cc1ccccc1	-	?	?	-	-	-
Cc1nc(C(=O)Nc2cccc(Cl)c2Cl)nn1-c1cc(OC(C)C)c(Cl)cc1Cl	-	?	-	-	?	-
O=C(Nc1ccccc1)Nc1ncc(C(F)(F)F)cc1Cl	-	?	-	-	-	-
CCCC1=Nc2cc(C(=O)NCc3ccccc3)ccc2Sc2ccccc21	.	3.3µM	4.1µM	.	.	.
CCOC(=O)C1=C(COC(=O)Cc2ccc(Br)cc2)NC(=O)NC1C (stereo unspecified)	-	?	-	-	-	-
COc1ccc(CCNS(=O)(=O)c2cc(C(=O)O)c(Cl)cc2Cl)cc1	-	-	-	-	-	-
O=C(COCc1nc2ccccc2c(=O)[nH]1)NCC1CCCCC1	-	?	-	-	-	-
Cc1csc(SCC(=O)N2CCOc3ccc(C(O)C4CCCCC4)cc3C2)n1 (stereo unspecified)	.	21µM	?	.	.	.
CCOc1ccccc1C(=O)NCC(=O)NNC(=O)CN(C)S(=O)(=O)c1ccc(Cl)cc1	-	12µM	21µM	-	-	?
CCCNC(=O)Cn1nc(-c2ccc(C)cc2)c2cnc3ccc(CC)cc3c21	.	-	-	-	-	.
CCCCCC(=O)Nc1nc(C)c(-c2csc(Nc3cc(Cl)ccc3C)n2)s1	?	18µM	?	-	-	?
COc1ccc(-c2nc3cnc(Nc4cccc(OC)c4)nc3n(C3CC3)c2=O)cc1	.	-	-	.	.	.
CCCCC(=O)Nc1ccc(C(=O)OCc2cc(=O)n3nc(C4CC4)sc3n2)cc1	.	?	-	-	-	.
S=C(Nc1ccc(Nc2ccccc2)cc1)Nc1ccccn1	16µM	6.5µM	6.5µM	?	-	?
CC(=O)NC(c1ccc(F)c(F)c1)c1nc(-c2cccc(F)c2)cs1 (stereo unspecified)	-	-	20.6µM	-	-	-
COc1cccc(CN(C)C(=O)c2cc(COc3ccc(-n4cncn4)cc3)on2)c1	-	18.4µM	20.6µM	-	-	-
COc1ccc(OCC(=O)Nc2ccccc2-c2ccccc2)cc1	?	?	?	?	-	-
SMILES	HT1080 IDH1KD tx	DT40 TDP1 no CPT	TDP1 cell CPT	KB-3-1 cytotox	KB-V1 cytotox	HT1080-NT tox
CCOC(=O)C12CC1/C(=N\O)c1ccccc1O2 (stereo unspecified)	.	-	-	.	.	.
COc1ccc(CCC(=O)NCc2nc3cccnc3n2Cc2ccccc2)cc1	.	16µM	?	.	.	.
O=C(Cc1ccc(Cl)cc1)Nc1ccccc1C(=O)N1CCCC1	-	-	-	-	-	-
CNC(=O)CSc1nnc(-c2ccccn2)n1Cc1ccco1	-	-	-	-	-	-
CC(=O)N(Cc1nc2sc(C)c(C)c2c(=O)[nH]1)C1CCCC1	-	?	20.6µM	-	?	-
O=C(NC1CC1)c1nc(Cn2cc([N+](=O)[O-])cn2)no1	-	-	-	-	-	-
CCc1ccc2[nH]c(O)c(N=NC3=NC(=O)CS3)c2c1	-	1.8µM	2.6µM	-	-	-
COc1ccc(C(=O)c2cc(OC)c(OC)c(OC)c2)cc1OC	11.6µM	2.59µM	4.61µM	5.8µM	-	?
O=C(NC1CCCCC1)C1CCCN(c2nnnn2-c2ccccc2)C1 (stereo unspecified)	-	-	-	-	16.4µM	-
COC(=O)C1=C(c2ccccc2)c2ccccc2S(=O)(=O)N1CC(=O)Nc1ccc(OC)cc1OC	.	?	-	-	-	.
COc1ccc(Cl)cc1NC(=O)Cn1c(=O)n(Cc2ccco2)c(=O)c2cccnc21	.	16.4µM	?	-	-	.
CNCCOc1ccc(Cl)c(Cl)c1	?	16µM	?	-	-	-
COc1ccc(C(=O)ON=C2C=C(C)C(=O)C(C)=C2)cc1	-	23µM	13µM	-	-	-
CCCc1nc2ccc(Cl)cn2c1Cc1ccccc1	-	4.11µM	6.51µM	-	-	-
C=CCOc1ccc2c(c1)C(=NO)c1cc(OCC=C)ccc1-2	-	23µM	?	?	?	-
CCOC(=O)c1noc2nc(C)n(CC(=O)Nc3cccc(OC)c3)c(=O)c12	.	-	-	-	?	.
COc1cc(OC)c(NC(=O)N2CCc3c(sc4c3CCCC4)C2c2ccccc2)cc1Cl (stereo unspecified)	.	21µM	?	-	-	.
CCOc1cc(S(=O)(=O)n2nc(C)cc2C)ccc1Br	-	?	-	-	?	-
Cc1ccc(N2C(=O)CSC23C(=O)N(CC(=O)NCCc2ccccc2)c2ccccc23)cc1 (stereo unspecified)	.	-	-	-	-	.
CC(=O)N1N=C(c2ccc3ccccc3c2)OC12CCCC2	-	?	21µM	-	?	-
CCc1ccc(NC(=O)Nc2cnccn2)cc1	-	-	?	-	-	-
